From PubChem BioAssay (NCI)
This is part of a sample that, as a whole, favours compounds with a hit. Of some 83,000 tested, about 20% had one in any assay.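 Testing used 96-well plates and a 48-hour single-concentration exposure. Example: -40 means 40% of the starting cells died.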 Calls of active or inactive are those of the source. How the source made its calls: active means growth percent below 10; inactive means the rest.

Experiments:
Assay in all cases: NCI-60 one-dose screen, 48 h (100 = growth as untreated, 0 = no growth, -100 = all killed)
Details in all cases: 10 µM
[1] = system: BT-549 breast
[2] = system: MDA-MB-435 melanoma
[3] = system: SW-620 colon
[4] = system: MCF7 breast
[5] = system: HCT-116 colon
[6] = system: HCC-2998 colon
[7] = system: KM12 colon

| Compound | growth [1] | growth [2] | growth [3] | growth [4] | growth [5] | growth [6] | growth [7] |
| --- | --- | --- | --- | --- | --- | --- | --- |
| Nc1c(C(=O)Nc2cccc3ccccc23)sc2nc3c(cc12)C(=O)CCC3 | 57% (inactive) | -37.3% (active) | 21.3% (inactive) | 13.6% (inactive) | 17.5% (inactive) | 11.9% (inactive) | 25.9% (inactive) |
| CCC(=O)N1C/C(=C/c2ccc(Br)cc2)C(=O)/C(=C/c2ccc(Br)cc2)C1 | -48.4% (active) | -63% (active) | -64.2% (active) | -16.1% (active) | -88.4% (active) | -85.9% (active) |  |
| O=C1/C(=C\c2ccccc2)CN(C(=O)c2ccccc2)C/C1=C\c1ccccc1 | 2.1% (active) | -49.6% (active) | -62.3% (active) | -36.9% (active) | -81.4% (active) | -77.9% (active) |  |
| Cc1ccc(Nc2nnc(-c3cc(-c4ccncc4)n(-c4ccccc4)n3)s2)cc1 | 64.8% (inactive) | 78.3% (inactive) | 94% (inactive) | 80.3% (inactive) | 51.3% (inactive) | 57.1% (inactive) | 50.8% (inactive) |
| O=C(N/N=C/c1ccccc1)C(Oc1ccccc1)c1ccccc1 (centres undefined) | 105% (inactive) | 44% (inactive) | 96.2% (inactive) | 97.9% (inactive) | 87.2% (inactive) | 97.3% (inactive) | 84.5% (inactive) |
| O=C1NC(=O)c2ncccc21 | 91.1% (inactive) | 100% (inactive) | 120% (inactive) | 95.5% (inactive) | 102% (inactive) | 103% (inactive) | 107% (inactive) |
| CN(C)CCOc1nc2ccccc2c2c1-c1ccc(Cl)cc1C2=O | 52.1% (inactive) | -41.6% (active) | -60.8% (active) | -38.7% (active) | 1.69% (active) | -53.6% (active) | -45.2% (active) |
| CCN(CC)Cc1cc(Nc2ccnc3cc(Cl)ccc23)ccc1OC | 110% (inactive) | 77.9% (inactive) | 64.1% (inactive) | 86.7% (inactive) | 69.1% (inactive) | 81% (inactive) | 83.5% (inactive) |
| CC(C)(C)c1cc(Br)cc(C(C)(C)C)c1O | 111% (inactive) | 95.8% (inactive) | 112% (inactive) | 99% (inactive) | 104% (inactive) | 103% (inactive) | 105% (inactive) |
| COc1ccc2c(c1)C(=O)c1c-2c(OCCN2CCCCC2)nc2ccc(OC)cc12 | 51.3% (inactive) | 23.9% (inactive) | 8.07% (active) | 9.47% (active) | 7.15% (active) | 39.8% (inactive) | 29.2% (inactive) |
| NC(=S)N=Nc1c(O)c2ccccc2c2ccccc12 | 49.5% (inactive) | -85.5% (active) | 47% (inactive) | 24.5% (inactive) | 32% (inactive) | 98.6% (inactive) | 92% (inactive) |
| NC(=O)c1ccc(-c2cccc3c(=O)nc(N4CCOCC4)oc23)cc1 | 98.1% (inactive) | 107% (inactive) | 104% (inactive) | 90.3% (inactive) | 104% (inactive) | 101% (inactive) | 97.6% (inactive) |
| C[C@]12CC[C@@H]3c4ccc(O)cc4C[C@@H](O)[C@H]3[C@@H]1CC[C@@H]2O | 102% (inactive) | 95.8% (inactive) | 110% (inactive) | 115% (inactive) | 105% (inactive) | 118% (inactive) | 111% (inactive) |
| COc1ccc(-c2nn(-c3cccc(NC(=O)c4ccc(N5CCOCC5)c(C(F)(F)F)c4)c3)cc2-c2ccncc2)cc1Cl | 67.9% (inactive) | 30% (inactive) | 83.3% (inactive) | 53% (inactive) | 55.5% (inactive) | 67.6% (inactive) | 43.7% (inactive) |
| Clc1ccc(/C=C2\CCCC3=C2N=C2SC=NN2C3c2ccc(Cl)cc2)cc1 (centres undefined) | 117% (inactive) | 76.7% (inactive) | 94.1% (inactive) | 23.7% (inactive) | 5.7% (active) | 77.2% (inactive) | 83.9% (inactive) |
| COC(=O)C(C(C[N+](=O)[O-])c1ccccc1)=P(c1ccccc1)(c1ccccc1)c1ccccc1 (centres undefined) | 93% (inactive) | 49.5% (inactive) | 69.8% (inactive) | 30.2% (inactive) | 4.02% (active) | 101% (inactive) | 88.3% (inactive) |
| COc1cc(-c2cc(-c3cc4c([nH]c5ccccc54)c(-c4cc(OC)c(OC)c(OC)c4)n3)cc(-c3ccccc3)n2)cc(OC)c1OC | 66.6% (inactive) | -1.18% (active) | 41.4% (inactive) | 44% (inactive) | 57% (inactive) | 72.8% (inactive) | 60% (inactive) |

| Compound | growth [1] | growth [2] | growth [3] | growth [4] | growth [5] | growth [6] | growth [7] |
| --- | --- | --- | --- | --- | --- | --- | --- |
| O=C1N=NC2=C1c1c3ccccc3c(O)n1CC2 | 110% (inactive) | 99.8% (inactive) | 106% (inactive) | 94.2% (inactive) | 93.9% (inactive) | 101% (inactive) | 109% (inactive) |
| COc1cccc(-c2cc(-c3cccc(NS(C)(=O)=O)c3)nc(N)c2C#N)c1O | 58.1% (inactive) | -20.8% (active) | 37.4% (inactive) | 19.1% (inactive) | 24.7% (inactive) | -25.3% (active) | 23.1% (inactive) |
| O=C1ON=[N+](c2ccc(Cc3ccc([N+]4=NOC(=O)C4CN4CCOCC4)cc3)cc2)C1CN1CCOCC1 (centres undefined) | 60.7% (inactive) | 4.71% (active) | 67.7% (inactive) | 45.6% (inactive) | 63.7% (inactive) | 80.5% (inactive) | 54.3% (inactive) |
| COc1ccc(OC)c(/C=C/c2nc(SCc3ccccc3)n(-c3ccc(Cl)cc3)n2)c1 | 61.8% (inactive) | -24.9% (active) | 28.2% (inactive) | 52.9% (inactive) | 20.2% (inactive) | 73.1% (inactive) | 31.1% (inactive) |
| CC(C)=CCc1ccc(O)c(=O)cc1C(C)C | -2.13% (active) | 30.7% (inactive) | 34.1% (inactive) | 21.5% (inactive) | 17.3% (inactive) | 7.5% (active) | 26.4% (inactive) |
| CC(C)N(CCNc1nc(C(Cl)(Cl)Cl)nc2cc(Cl)ccc12)C(C)C | 21.3% (inactive) | -47.2% (active) | -30.6% (active) | -85.6% (active) | -90.6% (active) | -50.2% (active) | -79.1% (active) |
| N#Cc1ncc(Br)c(NC2CCCCCC2)n1 | 98.4% (inactive) | 103% (inactive) | 113% (inactive) | 92.1% (inactive) | 104% (inactive) | 111% (inactive) | 113% (inactive) |
| COC(=O)C1=NNC(=S)N(c2cc(C)[nH]n2)C(=O)C1 | 107% (inactive) | 99.4% (inactive) | 102% (inactive) | 96% (inactive) | 99.2% (inactive) | 93.6% (inactive) | 102% (inactive) |
| CCCC(F)C(=O)O (centres undefined) | 111% (inactive) | 95.8% (inactive) | 105% (inactive) | 97.8% (inactive) | 102% (inactive) | 111% (inactive) | 106% (inactive) |
| Nc1c(C(=O)Nc2ccccc2)sc2nc3c(cc12)CCCC3 | 66.6% (inactive) | -30.6% (active) | 34.4% (inactive) | 15.6% (inactive) | 25.5% (inactive) | 24.5% (inactive) | 31.1% (inactive) |
| COc1ccc(-c2cc(/C=C3\C(=O)Nc4ccc(OC)cc43)[nH]n2)cc1 | 61.5% (inactive) | -25.1% (active) | 19.3% (inactive) | 7.36% (active) | 25.3% (inactive) | 52.8% (inactive) | 8.99% (active) |
| CN(C)CCS(=O)(=O)CCN(C)C | 101% (inactive) | 116% (inactive) | 94.5% (inactive) | 107% (inactive) | 96.9% (inactive) | 102% (inactive) | 99.6% (inactive) |
| O=C(Nc1nc(-c2ccccc2Cl)cs1)c1cc(-c2ccc(Cl)cc2)nc2ccc(Cl)cc12 | -9.33% (active) | -46.9% (active) | 26.7% (inactive) | 11.2% (inactive) | 6.81% (active) | 90.7% (inactive) | 12.4% (inactive) |
| CN(C)CCCn1c(=O)c2ccccc2c2cnc3[nH]ccc3c21 | 34.1% (inactive) | 11.9% (inactive) | 5.02% (active) | 1.25% (active) | 2.85% (active) | 30.3% (inactive) | 9.58% (active) |
| Cc1occc1-c1nnc(SCC(=O)c2ccc(NC(=O)CC(C)C)cc2)o1 | 108% (inactive) | 97.9% (inactive) | 108% (inactive) | 107% (inactive) | 109% (inactive) | 74.5% (inactive) | 99.4% (inactive) |
| C=C1c2c(C)nn(-c3ccc(OC)cc3)c2N(C)C23C[C@@H]1C1(C)c4c(C)nn(-c5ccc(OC)cc5)c4N(C)C(C)(C[C@H]12)C3 (some centres undefined) | 32.9% (inactive) | 34% (inactive) | 31.4% (inactive) | 20.8% (inactive) | 16.7% (inactive) | 34.9% (inactive) | 28.6% (inactive) |
